Measurements published in PubChem BioAssay AID1159580 (chemical genetic matrix, 2015).
Screen size: about 5,500 compounds; about 2,000 (36%) were called active. Roughly 18% stayed inconclusive and do not appear here. Cut-off read from the data, not from the text of the source: active = normalized growth mostly below about 0.91 (no sharp cut-off); inconclusive = no clear call, values can overlap the other calls; inactive = mostly above about 0.92. The list shows a part of the results.

Assay: chemical genetic growth profiling, strain panel (AID 1159580);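 note: tested at 20 µM; growth read once vehicle control cultures reached saturation at 30 °C; 1 = growth at the plate median or of vehicle wells; lower values mean less growth of the strain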
Settings: growth OD

Measured: normalized growth

O=C1NS(=O)(=O)c2ccccc21
inactive: S. cerevisiae deletion strains, locus YJR066W, strain TOR1, hits give low values 0.939 | S. cerevisiae deletion strains, locus YKL009W, strain mrt4, hits give low values 0.988 | S. cerevisiae deletion strains, locus YKL068W, hits give low values 1 | S. cerevisiae deletion strains, locus YKL085W, strain MDH1 (second series), hits give low values 0.994 | S. cerevisiae deletion strains, locus YKL085W, strain MDH1, hits give low values 0.994 | S. cerevisiae deletion strains, locus YKL160W, strain elf1, hits give low values 0.991 | S. cerevisiae deletion strains, locus YKL190W, strain CNB1, hits give low values 1.01 | S. cerevisiae deletion strains, locus YKR001C, strain vps1, hits give low values 0.996 | S. cerevisiae deletion strains, locus YKR026C, strain gcn3, hits give low values 1.03 | S. cerevisiae deletion strains, locus YKR091W, strain srl3, hits give low values 1.01 | S. cerevisiae deletion strains, locus YLL001W, strain dnm1, hits give low values 0.986 | S. cerevisiae deletion strains, locus YLL026W, hits give low values 1.02 | S. cerevisiae deletion strains, locus YLL041C, strain sdh2, hits give low values 1.02 | S. cerevisiae deletion strains, locus YLR027C, strain aat2, hits give low values 1.02 | S. cerevisiae deletion strains, locus YLR039C, strain RIC1, hits give low values 1.01 | S. cerevisiae deletion strains, locus YLR058C, strain SHM2, hits give low values 1.02 | S. cerevisiae deletion strains, locus YLR102C, strain apc9, hits give low values 0.979 | S. cerevisiae deletion strains, locus YLR113W, strain HOG1, hits give low values 0.978 | S. cerevisiae deletion strains, locus YLR221C, strain rsa3, hits give low values 1.06 | S. cerevisiae deletion strains, locus YLR258W, strain gsy2, hits give low values 1.03 | S. cerevisiae deletion strains, locus YLR262C, strain YPT6 (second series), hits give low values 1.01 | S. cerevisiae deletion strains, locus YLR262C, strain YPT6, hits give low values 1.02 | S. cerevisiae deletion strains, locus YLR268W, strain sec22, hits give low values 0.978 | S. cerevisiae deletion strains, locus YLR320W, strain mms22, hits give low values 1.06 | S. cerevisiae deletion strains, locus YLR330W, strain CHS5, hits give low values 1 | S. cerevisiae deletion strains, locus YLR342W, strain FKS1 (second series), hits give low values 0.968 | S. cerevisiae deletion strains, locus YLR342W, strain FKS1, hits give low values 1.03 | S. cerevisiae deletion strains, locus YLR357W, strain rsc2, hits give low values 1.01 | S. cerevisiae deletion strains, locus YLR370C, strain arc18, hits give low values 1.02 | S. cerevisiae deletion strains, locus YLR371W, strain rom2, hits give low values 0.983 | S. cerevisiae deletion strains, locus YLR384C, strain iki3, hits give low values 1.04 | S. cerevisiae deletion strains, locus YLR418C, strain cdc73, hits give low values 0.989 | S. cerevisiae deletion strains, locus YML016C, strain PPZ1, hits give low values 1.01 | S. cerevisiae deletion strains, locus YML032C, strain rad52, hits give low values 0.986 | S. cerevisiae deletion strains, locus YML120C, strain ndi1, hits give low values 0.995 | S. cerevisiae deletion strains, locus YML124C, strain tub3, hits give low values 0.999 | S. cerevisiae deletion strains, locus YMR058W, strain fet3, hits give low values 1.03 | S. cerevisiae deletion strains, locus YMR078C, strain ctf18, hits give low values 0.989 | S. cerevisiae deletion strains, locus YMR125W, strain sto1, hits give low values 0.999 | S. cerevisiae deletion strains, locus YMR129W, hits give low values 1.02 | S. cerevisiae deletion strains, locus YMR205C, strain PFK2, hits give low values 1.03 | S. cerevisiae deletion strains, locus YMR223W, strain ubp8, hits give low values 0.985 | S. cerevisiae deletion strains, locus YMR231W, strain pep5, hits give low values 1.02 | S. cerevisiae deletion strains, locus YMR307W, strain GAS1, hits give low values 0.935 | S. cerevisiae deletion strains, locus YNL067W, strain RPL9B, hits give low values 1.01 | S. cerevisiae deletion strains, locus YNL071W, strain lat1, hits give low values 1.01 | S. cerevisiae deletion strains, locus YNL153C, strain GIM3, hits give low values 1.03 | S. cerevisiae deletion strains, locus YNL183C, strain NPR1, hits give low values 0.931 | S. cerevisiae deletion strains, locus YNL209W, strain ssb2, hits give low values 1 | S. cerevisiae deletion strains, locus YNL233W, strain BNI4, hits give low values 1.02 | S. cerevisiae deletion strains, locus YNL248C, strain rpa49, hits give low values 1.08 | S. cerevisiae deletion strains, locus YNL250W, strain rad50, hits give low values 0.985 | S. cerevisiae deletion strains, locus YNL271C, strain bni1, hits give low values 0.986 | S. cerevisiae deletion strains, locus YNL298W, strain CLA4, hits give low values 0.987 | S. cerevisiae deletion strains, locus YNL307C, strain MCK1, hits give low values 0.99 | S. cerevisiae deletion strains, locus YNL322C, strain KRE1 (second series), hits give low values 1.02 | S. cerevisiae deletion strains, locus YNR049C, strain mso1, hits give low values 1.02 | S. cerevisiae deletion strains, locus YNR052C, strain pop2, hits give low values 0.981 | S. cerevisiae deletion strains, locus YOL006C, strain TOP1, hits give low values 1.08 | S. cerevisiae deletion strains, locus YOL012C, strain htz1 1.16 | S. cerevisiae deletion strains, locus YOL147C, strain pex11, hits give low values 0.992 | S. cerevisiae deletion strains, locus YOR001W, strain rrp6, hits give low values 1.06 | S. cerevisiae deletion strains, locus YOR061W, strain CKA2, hits give low values 1.02 | S. cerevisiae deletion strains, locus YOR069W, strain VPS5, hits give low values 1.01 | S. cerevisiae deletion strains, locus YOR070C, strain gyp1, hits give low values 1.02 | S. cerevisiae deletion strains, locus YOR080W, strain dia2, hits give low values 1.03 | S. cerevisiae deletion strains, locus YOR083W, strain WHI5, hits give low values 0.981 | S. cerevisiae deletion strains, locus YOR106W, strain vam3, hits give low values 0.977 | S. cerevisiae deletion strains, locus YOR136W, strain idh2, hits give low values 0.986 | S. cerevisiae deletion strains, locus YOR144C, strain elg1, hits give low values 0.993 | S. cerevisiae deletion strains, locus YOR184W, strain ser1, hits give low values 0.987 | S. cerevisiae deletion strains, locus YOR231W, strain MKK1, hits give low values 0.985 | S. cerevisiae deletion strains, locus YOR265W, strain rbl2, hits give low values 1.03 | S. cerevisiae deletion strains, locus YOR270C, strain vph1, hits give low values 1.06 | S. cerevisiae deletion strains, locus YOR290C, strain snf2, hits give low values 0.963 | S. cerevisiae deletion strains, locus YOR316C, strain cot1, hits give low values 0.983 | S. cerevisiae deletion strains, locus YPL051W, strain arl3, hits give low values 1.02 | S. cerevisiae deletion strains, locus YPL078C, strain atp4, hits give low values 0.98 | S. cerevisiae deletion strains, locus YPL106C, strain sse1, hits give low values 0.997 | S. cerevisiae deletion strains, locus YPL240C, strain hsp82, hits give low values 1.01 | S. cerevisiae deletion strains, locus YPL241C, strain CIN2, hits give low values 1 | S. cerevisiae deletion strains, locus YPL256C, strain CLN2, hits give low values 0.979 | S. cerevisiae deletion strains, locus YPR119W, strain clb2, hits give low values 0.982 | S. cerevisiae deletion strains, locus YPR141C, strain kar3, hits give low values 0.982 | S. cerevisiae deletion strains, locus YPR163C, strain tif3, hits give low values 0.986 | S. cerevisiae deletion strains, locus YPR167C, strain met16, hits give low values 0.984 | S. cerevisiae deletion strains, strain wtn01, hits give low values 0.974 | S. cerevisiae strains, strain wild type, hits give low values 1.01
